From PubChem BioAssay (NCI)
The panel holds about 79,000 compounds, 15% with a hit somewhere; the sample as a whole holds those more often. The source made the active and inactive calls. Rule as the data show it: active = growth inhibition above about 70%; inactive = the rest.

Key:
[1] = NCI Yeast Anticancer Drug Screen. Data for the rad50 strain (AID 155);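 also: 0% = growth of vehicle-only cultures of the same strain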; conditions: S. cerevisiae rad50 strain growth inhibition, active compounds read high
Outline: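 DNA repair mutant yeast, compound exposure, growth read-out; inhibition is taken relative to vehicle.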

[2] = NCI Yeast Anticancer Drug Screen. Data for the mec2-1 strain (AID 157); conditions: S. cerevisiae mec2-1 strain, active compounds read high
Outline: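 Mutant yeast (mec2-1) grown with compound; growth inhibition relative to vehicle control reported.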

[3] = NCI Yeast Anticancer Drug Screen. Data for the sgs1 mgt1 strain (AID 161);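 also: 0% = growth of cultures given vehicle only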; conditions: S. cerevisiae sgs1 mgt1 strain, active compounds read high
Outline: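 Percent growth inhibition was derived by comparing compound-exposed mutant yeast with vehicle-exposed cultures. The strain carries alterations in DNA damage repair.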

[4] = NCI Yeast Anticancer Drug Screen. Data for the cln2 rad14 strain (AID 165);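 also: 0% = growth equal to vehicle treated cultures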; conditions: S. cerevisiae cln2 rad14 strain, active compounds read high
Outline: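 Readout is yeast growth inhibition versus vehicle-treated controls, using a strain with cln2 and rad14 alterations exposed to compound.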

[5] = NCI Yeast Anticancer Drug Screen. Data for the bub3 strain (AID 167); conditions: S. cerevisiae bub3 mutant strain, active compounds read high
Outline: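 In this screen, a yeast mutant lacking normal mitotic checkpoint function is challenged with compound. Relative growth versus vehicle gives the inhibition value.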

[6] = NCI Yeast Anticancer Drug Screen. Data for the mlh1 rad18 strain (AID 175); conditions: S. cerevisiae mlh1 rad18 strain growth inhibition, active compounds read high
Outline: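 Genetically defined yeast (DNA repair-deficient) exposed to compounds; growth inhibition determined relative to vehicle.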

[7] = at 5.0 µM (retest, dose inferred, filed as 0.5)
[8] = at 50.0 µM (retest, dose inferred, filed as 5.0)

Measured: growth inhibition

Nc1nc(-c2ccccn2)cc2cc(Cl)ccc12
inactive: [1]; at 50.0 µM 3.15% | [2]; at 50.0 µM -5.45% | [3]; at 50.0 µM 7.55% | [4]; at 50.0 µM -1.4% | [5]; at 50.0 µM 8.05% | [6]; at 50.0 µM 13.9%
active: [1]; [7] 93% | [1]; [8] 99% | [2]; [7] 92% | [2]; [8] 100% | [3]; [7] 95% | [3]; [8] 99% | [4]; [7] 88% | [4]; [8] 98% | [5]; [7] 92% | [5]; [8] 99% | [6]; [7] 94% | [6]; [8] 98%

CC1(C)C[C@H]2C=C(C=O)[C@]34C[C@]3(C(=O)OC4O)[C@H]2C1 (stereo not given in full)
active: [1]; [7] 94% | [1]; [8] 99% | [1]; at 50.0 µM 92.5% | [2]; [7] 98% | [2]; [8] 100% | [2]; at 50.0 µM 93.6% | [3]; [7] 98% | [3]; [8] 100% | [3]; at 50.0 µM 93.2% | [4]; [7] 84% | [4]; [8] 99% | [4]; at 50.0 µM 92.3% | [5]; [7] 97% | [5]; [8] 100% | [5]; at 50.0 µM 92.3% | [6]; [7] 96% | [6]; [8] 97% | [6]; at 50.0 µM 90.7%

CC(=O)OCCn1c2nc(=O)[nH]c(=O)c-2nc2cc(C)c(C)cc21
inactive: [1]; [7] -4% | [1]; [8] 18% | [1]; at 50.0 µM 0.8% | [2]; [7] 0% | [2]; [8] 18% | [2]; at 50.0 µM -3.35% | [3]; [7] 1% | [3]; at 50.0 µM 35% | [4]; [7] -4% | [4]; [8] 2% | [4]; at 50.0 µM -42.9% | [5]; [7] -1% | [5]; [8] 1% | [5]; at 50.0 µM 8% | [6]; [7] 9% | [6]; [8] 14% | [6]; at 50.0 µM 47.5%
active: [3]; [8] 81%

CN(C)CC(CN(C)C)C(=O)C1CCCCC1
active: [1]; [8] 90% | [1]; at 50.0 µM 81.2% | [2]; [8] 96% | [2]; at 50.0 µM 94.7% | [3]; [8] 71% | [3]; at 50.0 µM 76.8% | [4]; [8] 89% | [5]; [8] 98% | [6]; [8] 95% | [6]; at 50.0 µM 96.6%
inactive: [1]; [7] 25% | [2]; [7] 2% | [3]; [7] -9% | [4]; [7] 19% | [4]; at 50.0 µM 10.3% | [5]; [7] 7% | [5]; at 50.0 µM 23.2% | [6]; [7] 12%

Cc1c2cc[n+](C)cc2c(COC2OC(CO)C(O)C2O)c2c3ccccc3n(C)c12 (stereo not given)
inactive: [1]; [7] 23% | [1]; [8] 44% | [1]; at 50.0 µM 65% | [2]; [7] 10% | [2]; [8] 10% | [2]; at 50.0 µM 23.6% | [3]; [7] -12% | [3]; [8] 23% | [3]; at 50.0 µM 17.9% | [4]; [7] 19% | [4]; [8] 24% | [4]; at 50.0 µM 18.1% | [5]; [7] 12% | [5]; [8] 14% | [5]; at 50.0 µM 28.1% | [6]; [7] 13% | [6]; [8] 14% | [6]; at 50.0 µM 23.2%
